Data taken from the supplement of paper PMC8728848.
The entries come from a sample that favours the strongest signals as a whole.

How the values were obtained:
Assay in all cases: glycan array binding signal (z-score within array); higher = stronger binding
Settings in all cases: glycan notation: IUPAC condensed, linker removed
[1] = target: Fuc(a1-2)Gal(b1-3)GalNAc(b1-3)Gal(a1-4)Gal(b1-4)Glc
Summary of the method: (§1)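 The binding signal is a Z-score computed within each array and averaged over linkers. Arrays of the same protein sequence at different concentrations or buffers were also averaged together. Data originate from 3228 arrays in the Consortium for Functional Glycomics database, kept only where the protein sequence was available.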

[2] = target: Fuc(a1-2)Gal(b1-3)GlcNAc(b1-3)[Neu5Ac(a2-6)Gal(b1-4)GlcNAc(b1-6)]Gal(b1-4)Glc
Summary of the method: as §1

[3] = target: Fuc(a1-2)Gal(b1-4)GlcNAc(b1-2)Man(a1-3)[Fuc(a1-2)Gal(b1-4)GlcNAc(b1-2)Man(a1-6)]Man(b1-4)GlcNAc(b1-4)GlcNAc
Summary of the method: as §1

[4] = target: Fuc(a1-2)[Gal(a1-3)]Gal(b1-4)GlcNAc
Summary of the method: as §1

[5] = target: Fuc(a1-2)[Gal(a1-3)]Gal(b1-4)GlcNAc(b1-2)Man(a1-3)[Fuc(a1-2)[Gal(a1-3)]Gal(b1-4)GlcNAc(b1-2)Man(a1-6)]Man(b1-4)GlcNAc(b1-4)GlcNAc
Summary of the method: as §1

[6] = target: Fuc(a1-2)[Gal(a1-3)]Gal(b1-4)GlcNAc(b1-2)Man(a1-3)[Fuc(a1-2)[Gal(a1-3)]Gal(b1-4)GlcNAc(b1-2)Man(a1-6)]Man(b1-4)GlcNAc(b1-4)[Fuc(a1-6)]GlcNAc
Summary of the method: as §1

[7] = target: Fuc(a1-2)[GalNAc(a1-3)]Gal
Summary of the method: as §1

[8] = target: Fuc(a1-2)[GalNAc(a1-3)]Gal(b1-3)GlcNAc(b1-2)Man(a1-3)[Fuc(a1-2)[GalNAc(a1-3)]Gal(b1-3)GlcNAc(b1-2)Man(a1-6)]Man(b1-4)GlcNAc(b1-4)GlcNAc
Summary of the method: as §1

[9] = target: Fuc(a1-2)[GalNAc(a1-3)]Gal(b1-3)GlcNAc(b1-2)Man(a1-3)[Fuc(a1-2)[GalNAc(a1-3)]Gal(b1-3)GlcNAc(b1-2)Man(a1-6)]Man(b1-4)GlcNAc(b1-4)[Fuc(a1-6)]GlcNAc
Summary of the method: as §1

[10] = target: Fuc(a1-2)[GalNAc(a1-3)]Gal(b1-4)GlcNAc(b1-2)Man(a1-3)[Fuc(a1-2)[GalNAc(a1-3)]Gal(b1-4)GlcNAc(b1-2)Man(a1-6)]Man(b1-4)GlcNAc(b1-4)GlcNAc
Summary of the method: as §1

[11] = target: Fuc(a1-2)[GalNAc(b1-3)]Gal
Summary of the method: as §1

[12] = target: Fuc(a1-3)[Gal(b1-4)]GlcNAc
Summary of the method: as §1

[13] = target: Fuc(a1-3)[Gal(b1-4)]GlcNAc(b1-2)Man(a1-3)[Fuc(a1-3)[Gal(b1-4)]GlcNAc(b1-2)Man(a1-6)]Man(b1-4)GlcNAc(b1-4)GlcNAc
Summary of the method: as §1

[14] = target: Fuc(a1-3)[Gal(b1-4)]GlcNAc(b1-3)Gal(b1-3)[Fuc(a1-4)]GlcNAc
Summary of the method: as §1

[15] = target: Gal(a1-4)Gal(b1-4)GlcNAc
Summary of the method: as §1

[16] = target: Gal(b1-3)GlcNAc
Summary of the method: as §1

[17] = target: Gal(b1-3)GlcNAc(b1-2)Man(a1-3)[GlcNAc(b1-4)][Gal(b1-3)GlcNAc(b1-2)Man(a1-6)]Man(b1-4)GlcNAc(b1-4)GlcNAc
Summary of the method: as §1

[18] = target: Gal(b1-3)GlcNAc(b1-3)Gal(b1-3)GlcNAc
Summary of the method: as §1

[19] = target: Gal(b1-3)GlcNAc(b1-3)Gal(b1-4)GlcNAc(b1-2)[Gal(b1-3)GlcNAc(b1-3)Gal(b1-4)GlcNAc(b1-6)]Man(a1-6)[Gal(b1-3)GlcNAc(b1-3)Gal(b1-4)GlcNAc(b1-2)Man(a1-3)]Man(b1-4)GlcNAc(b1-4)[Fuc(a1-6)]GlcNAc
Summary of the method: as §1

[20] = target: Gal(b1-3)GlcNAc(b1-3)Gal(b1-4)GlcNAc(b1-6)[Gal(b1-3)GlcNAc(b1-3)]Gal(b1-4)Glc
Summary of the method: as §1

[21] = target: Gal(b1-3)GlcNAc(b1-3)Gal(b1-4)[Fuc(a1-3)]GlcNAc(b1-6)[Gal(b1-3)GlcNAc(b1-3)]Gal(b1-4)Glc
Summary of the method: as §1

[22] = target: Gal(b1-3)[Fuc(a1-4)]GlcNAc(b1-6)GalNAc
Summary of the method: as §1

[23] = target: Gal(b1-4)GlcNAc(b1-2)Man
Summary of the method: as §1

[24] = target: Gal(b1-4)GlcNAc(b1-3)Gal(b1-4)GlcNAc(b1-3)Gal(b1-4)GlcNAc(b1-2)[Gal(b1-4)GlcNAc(b1-3)Gal(b1-4)GlcNAc(b1-3)Gal(b1-4)GlcNAc(b1-6)]Man(a1-6)[Gal(b1-4)GlcNAc(b1-3)Gal(b1-4)GlcNAc(b1-3)Gal(b1-4)GlcNAc(b1-2)Man(a1-3)]Man(b1-4)GlcNAc(b1-4)[Fuc(a1-6)]GlcNAc
Summary of the method: as §1

[25] = target: Gal(b1-4)GlcNAc(b1-3)Gal(b1-4)GlcNAc(b1-3)Gal(b1-4)GlcNAc(b1-3)Gal(b1-4)GlcNAc(b1-2)[Gal(b1-4)GlcNAc(b1-3)Gal(b1-4)GlcNAc(b1-3)Gal(b1-4)GlcNAc(b1-3)Gal(b1-4)GlcNAc(b1-6)]Man(a1-6)[Gal(b1-4)GlcNAc(b1-3)Gal(b1-4)GlcNAc(b1-3)Gal(b1-4)GlcNAc(b1-3)Gal(b1-4)GlcNAc(b1-2)Man(a1-3)]Man(b1-4)GlcNAc(b1-4)[Fuc(a1-6)]GlcNAc
Summary of the method: as §1

[26] = target: Gal(b1-4)GlcNAc(b1-3)Gal(b1-4)GlcNAc(b1-3)Gal(b1-4)GlcNAc(b1-3)Gal(b1-4)GlcNAc(b1-3)Gal(b1-4)GlcNAc(b1-2)[Gal(b1-4)GlcNAc(b1-3)Gal(b1-4)GlcNAc(b1-3)Gal(b1-4)GlcNAc(b1-3)Gal(b1-4)GlcNAc(b1-3)Gal(b1-4)GlcNAc(b1-6)]Man(a1-6)[Gal(b1-4)GlcNAc(b1-3)Gal(b1-4)GlcNAc(b1-3)Gal(b1-4)GlcNAc(b1-3)Gal(b1-4)GlcNAc(b1-3)Gal(b1-4)GlcNAc(b1-2)Man(a1-3)]Man(b1-4)GlcNAc(b1-4)[Fuc(a1-6)]GlcNAc
Summary of the method: as §1

[27] = target: Gal(b1-4)GlcNAc(b1-3)Gal(b1-4)[Fuc(a1-3)]GlcNAc(b1-3)Gal(b1-4)[Fuc(a1-3)]GlcNAc
Summary of the method: as §1

[28] = target: Gal(b1-4)GlcNAc(b1-3)[Gal(b1-4)GlcNAc(b1-6)]Gal(b1-4)GlcNAc
Summary of the method: as §1

[29] = target: Gal(b1-4)GlcNAc(b1-6)GalNAc
Summary of the method: as §1

[30] = target: Gal(b1-4)GlcNAc(b1-6)[Gal(b1-3)]GalNAc
Summary of the method: as §1

B1: PX9937F-bfa-516-16-516 (Bacteroides fragilis) (protein)
chain: LDIDPTSSIADSNYWKTEAQFSTFNVGLHALLRECSFNFFLLGEPRADIYGDVPFGGEATQGMERLPFNTINKENTGISNFAGMYKVINQINLMIAKTKETTVLSEAGKNYYLGEAYGMRAYLYFHLLRSWGDVILYLDYTNGASLDLSNLSKAASPAEEVMKQIKEDITASEKGFGSDYSFKYGRYYWSMAATQMLKGEVYLWSGRQMGGGTADYTTAKTALQSIVSNANVSLQDDFSKVFAYNNKDNSEIIFSIRNAKDEYNMWDDRFRQNLVPQQAYMTSTYCNKEGVSFKDLPEGQLNGLIRLQIRYDLYNKAFRDGDTRKDASMTAVYQKQQDGTVKYIAPFCNKYQGVLLDGASQRSFLNDYPIYRYADCLLLLAEAKALLGEDPTAEINQVRERAYGKEFFEANKATLAYPNDKGDFYTDNKYMSGDEDPLEAILKERMREFMFEGKRWYDLRLLGADYVTKRTSAVATRLLWPINESVLTDNPALKQTPGYQN
glycan array binding signal (z-score) [1]: 0.493 | glycan array binding signal (z-score) [2]: -0.097 | glycan array binding signal (z-score) [3]: -0.256 | glycan array binding signal (z-score) [4]: -0.012 | glycan array binding signal (z-score) [5]: 1.48 | glycan array binding signal (z-score) [6]: -0.006 | glycan array binding signal (z-score) [7]: -0.222 | glycan array binding signal (z-score) [8]: -0.141 | glycan array binding signal (z-score) [9]: -0.135 | glycan array binding signal (z-score) [10]: 2.69 | glycan array binding signal (z-score) [11]: 1.64 | glycan array binding signal (z-score) [12]: -0.071 | glycan array binding signal (z-score) [13]: -0.045 | glycan array binding signal (z-score) [14]: -0.161 | glycan array binding signal (z-score) [15]: -0.077 | glycan array binding signal (z-score) [16]: -0.207 | glycan array binding signal (z-score) [17]: 0.179 | glycan array binding signal (z-score) [18]: -0.041 | glycan array binding signal (z-score) [19]: 7.79 | glycan array binding signal (z-score) [20]: -0.142 | glycan array binding signal (z-score) [21]: -0.388 | glycan array binding signal (z-score) [22]: 1.88 | glycan array binding signal (z-score) [23]: -0.006 | glycan array binding signal (z-score) [24]: 4.38 | glycan array binding signal (z-score) [25]: 3.95 | glycan array binding signal (z-score) [26]: 20.8 | glycan array binding signal (z-score) [27]: -0.12 | glycan array binding signal (z-score) [28]: -0.235 | glycan array binding signal (z-score) [29]: 0.084 | glycan array binding signal (z-score) [30]: 0.054
